Ba/F3 V617F tox: reduce viability of Ba/F3 cells dependent on JAK2V617F | Ba/F3 EpoR-JAK2V617F viability, ATP luminescence | inhibition, % at 5.6 µM | 220,000 compounds, 1.1% hits;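 active means inhibition above the campaign mean plus 3 SD over all tested compounds, cut at about 24% in these data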;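 further: cytokine-independent growth of Ba/F3 cells driven by EpoR plus mutant JAK2; 0% = DMSO-treated cells and 100% = JAK inhibitor I control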
aSyn 5UTR inh: MLPCN primary screen, SNCA 5' untranslated region; AID 1813; alpha-synuclein 5'UTR reporter, inhibitor activity; inhibition, % (tested at 7.5 µM); 300,000 compounds, 0.82% hits; in the data active means inhibition above about 60%;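 further: H4 neuroglioblastoma cells stably carrying SNCA 5'UTR luciferase fusion; 0% = DMSO wells and 100% = positive control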
KLF5 inh: suppresses KLF5 promoter-driven expression; DLD-1 KLF5 promoter-luciferase reporter, luminescence; inhibition, % at 5 µM; 290,000 compounds, 0.23% hits; AID 1700;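 active means inhibition above a per-plate limit of that plate's mean compound inhibition plus 3 SD, cut at about 60% in these data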;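 further: 0% = DMSO wells and 100% = LY294002 at 200 µM; higher means less KLF5 promoter-driven luciferase light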
IEC-6 cytotox: counter-screen for KLF5 inhibitors: cytotoxicity in IEC-6 cells; 290,000 compounds, 0.78% hits; inhibition, % at 5 µM; IEC-6 cytotoxicity, luminescence viability; AID 1825;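 further: 0% = plate median of test compound wells and 100% = cytotoxic reference compound wells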
BaF3 parental: reduces parental Ba/F3 cell viability, JAK2V617F counter-screen; CellTiter-Glo ATP luminescence; inhibition, % at 5.6 µM; 220,000 compounds, 1.1% hits; AID 1486;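 active means inhibition above a per-campaign cutoff, the mean inhibition of all tested compounds plus 3 SD, cut at about 27% in these data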;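 further: 0% = DMSO wells and 100% = JAK Inhibitor I control wells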
APP 5UTR inh: APP translation inhibition; SH-SY5Y APP 5'UTR-luciferase reporter, luminescence; inhibition, % at 2 µM; 190,000 compounds, 0.82% hits;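 active means inhibition above a set limit, derived from the sample mean plus 3 SD, cut at about 45% in these data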
IEC-6 cytotox cf: confirmation of cytotoxic compounds in rat IEC-6 intestinal epithelial cells. shares compounds with IEC-6 cytotox. IEC-6 rat intestinal epithelial viability, luminescence. inhibition, % at 5 µM. 1,900 compounds, 63% hits;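 further: 0% = vehicle and 100% = reference cytotoxic drug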
Active calls of the source: *. Hits are enriched below; roughly 2.2% of the tested compounds scored in any of these assays. Unless noted, no stated cut-off is given here; in the data, active means inhibition above about 22%; inactive means the rest.

What do the screens show for `O=[N+]([O-])c1cc(C=Nc2cccc3c(O)cccc23)ccc1Cl`?
aSyn 5UTR inh: 37.6; KLF5 inh: -13.2; IEC-6 cytotox: 33.3*; IEC-6 cytotox cf: -4.2

What do the screens show for `O=C(NC1CCCCC1)C(c1ccco1)N(C(=O)c1csnn1)c1cccc(Cl)c1` (configuration not stated)?
aSyn 5UTR inh: -11.0; KLF5 inh: 6.7; IEC-6 cytotox: -1.2

Results for O=C(NCC(c1ccco1)N1CCN(c2ccccc2)CC1)C(=O)NC1CCCCC1 (configuration not stated) ?
aSyn 5UTR inh: -7.9

What do the screens show for `CCc1ccc(NC(=O)c2nc(S(=O)(=O)Cc3ccccc3)ncc2Cl)cc1`?
aSyn 5UTR inh: 90.7*; KLF5 inh: 14.8; IEC-6 cytotox: 88.0*; IEC-6 cytotox cf: 6.8

Results for O=C1CC(c2ccccc2)CC(O)=C1C=NCc1ccccc1Cl (configuration not stated) ?
Ba/F3 V617F tox: 42.9*; aSyn 5UTR inh: -5.6; KLF5 inh: 51.3; IEC-6 cytotox: 30.6*; BaF3 parental: 28.7*; APP 5UTR inh: 61.1*; IEC-6 cytotox cf: 29.8*

How did O=C(O)/C=C/c1cccc(OCc2ccccc2)c1 do in these assays?
Ba/F3 V617F tox: 1.7; aSyn 5UTR inh: -5.3; KLF5 inh: -15.7; IEC-6 cytotox: 5.9; BaF3 parental: -0.9; APP 5UTR inh: -6.7

What do the screens show for `CC1=Nc2cc(C(=O)NCCN3CCOCC3)ccc2Sc2c(C)ccc(C)c21`?
aSyn 5UTR inh: 50.0; KLF5 inh: 14.4; IEC-6 cytotox: 33.1*; IEC-6 cytotox cf: 32.3*

What do the screens show for `Cc1cc(NCCCn2ccnc2)n2ncc(-c3ccc(Cl)cc3)c2n1`?
Ba/F3 V617F tox: 4.3; aSyn 5UTR inh: inconclusive; KLF5 inh: -116.5; IEC-6 cytotox: 33.3*; BaF3 parental: 11.8; APP 5UTR inh: -253.3; IEC-6 cytotox cf: 26.8*

How did O=C(NCC(c1cccs1)N1CCOCC1)c1ccc(Cl)s1 (configuration not stated) do in these assays?
Ba/F3 V617F tox: 74.1*; aSyn 5UTR inh: 7.1; KLF5 inh: 38.0; IEC-6 cytotox: 72.0*; BaF3 parental: 68.6*; APP 5UTR inh: 60.7*; IEC-6 cytotox cf: 49.1*

Results for C(=N\Nc1nc(Nc2ccccc2)nc(N2CCOCC2)n1)/c1c[nH]c2ccccc12 ?
Ba/F3 V617F tox: 78.1*; aSyn 5UTR inh: 4.1; KLF5 inh: -34.0; IEC-6 cytotox: 85.6*; BaF3 parental: 66.7*; APP 5UTR inh: 21.4; IEC-6 cytotox cf: 97.2*

How did N#CC1=C(N)Oc2ccc3ccccc3c2C1c1cccnc1 (configuration not stated) do in these assays?
Ba/F3 V617F tox: 53.2*; aSyn 5UTR inh: inconclusive; KLF5 inh: 46.6; IEC-6 cytotox: 55.0*; BaF3 parental: 34.1*; APP 5UTR inh: 54.5*; IEC-6 cytotox cf: 48.3*

Results for Cc1ccc2c(c1)N(C)/C(=C/c1cccc[n+]1CCO)S2 ?
aSyn 5UTR inh: -9.0; KLF5 inh: -21.6; IEC-6 cytotox: -7.6

How did COc1ccc(CCN(C)C(=O)CN2C(=O)NC3(CCCCC3C)C2=O)cc1OC (configuration not stated) do in these assays?
aSyn 5UTR inh: 18.1

How did Cc1nc2c3cc(Cl)ccc3n(CCN3CCCCC3)c2s1 do in these assays?
Ba/F3 V617F tox: 15.8; aSyn 5UTR inh: 6.6; KLF5 inh: 16.2; IEC-6 cytotox: 41.4*; BaF3 parental: 35.6*; APP 5UTR inh: 11.7; IEC-6 cytotox cf: 16.7

What do the screens show for `O=C(CCn1nc(-c2ccccc2)c2ccccc2c1=O)NN1CCOCC1`?
Ba/F3 V617F tox: -2.4; aSyn 5UTR inh: -5.5; KLF5 inh: 18.1; IEC-6 cytotox: -7.1; BaF3 parental: -0.3; APP 5UTR inh: 8.0

How did CCS(=O)(=O)c1ncc(Cl)c(C(=O)Nc2ccccc2OC)n1 do in these assays?
aSyn 5UTR inh: 4.3; KLF5 inh: 20.1; IEC-6 cytotox: 29.2*; IEC-6 cytotox cf: 18.5

Results for CCN(CC)CCC(=O)Nc1cccc2c1C(=O)c1ccccc1C2=O ?
Ba/F3 V617F tox: 85.0*; aSyn 5UTR inh: -5.0; KLF5 inh: 23.2; IEC-6 cytotox: 26.5*; BaF3 parental: 67.6*; IEC-6 cytotox cf: 24.3*

How did COC(=O)c1cn(Cc2cc(OC)ccc2OC)cc(F)c1=O do in these assays?
aSyn 5UTR inh: 2.8; KLF5 inh: -0.7; IEC-6 cytotox: 9.9

What do the screens show for `O=C(N/N=C/c1ccc(Cl)cc1)c1n[nH]c2c1CCCC2`?
Ba/F3 V617F tox: 74.9*; aSyn 5UTR inh: 45.6; KLF5 inh: 18.6; IEC-6 cytotox: 81.6*; BaF3 parental: 70.9*; IEC-6 cytotox cf: 63.2*

Results for CCn1c(CNc2ccccc2Cl)nnc1SCCN1CCCCC1 ?
Ba/F3 V617F tox: 2.8; aSyn 5UTR inh: 7.5; KLF5 inh: -7.8; IEC-6 cytotox: 3.3; BaF3 parental: 0.6; APP 5UTR inh: -3.3

Results for CCCC(=O)N/C(N)=N/c1nc(C)c2cc(C)ccc2n1 ?
Ba/F3 V617F tox: 12.7; aSyn 5UTR inh: -30.9; KLF5 inh: -7.4; IEC-6 cytotox: 0.0; BaF3 parental: 19.5

How did Cn1nccc1C(=O)N/N=C/c1c(O)ccc2ccccc12 do in these assays?
aSyn 5UTR inh: 91.5*; KLF5 inh: 56.9; IEC-6 cytotox: 98.2*; IEC-6 cytotox cf: 28.9*

What do the screens show for `O=c1c2oc3ccccc3c2ncn1Cc1ccccc1Cl`?
Ba/F3 V617F tox: 1.9; aSyn 5UTR inh: -9.0; KLF5 inh: -18.1; IEC-6 cytotox: 37.0*; BaF3 parental: 5.3; APP 5UTR inh: 0.2; IEC-6 cytotox cf: 26.4*

How did COc1cccc(NC(=O)C(=O)NCCC2CCCCN2S(=O)(=O)c2cccs2)c1 (configuration not stated) do in these assays?
aSyn 5UTR inh: -148.3

What do the screens show for `CC(C)OC(=O)c1ccccc1C(=O)c1ccc(N)c([N+](=O)[O-])c1`?
Ba/F3 V617F tox: -2.8; aSyn 5UTR inh: 4.4; KLF5 inh: 0.4; IEC-6 cytotox: -2.5; BaF3 parental: 2.5; APP 5UTR inh: 6.8

What do the screens show for `COc1ccccc1-c1c(C)oc2cc(OCC(=O)OCc3ccccc3)ccc2c1=O`?
Ba/F3 V617F tox: 2.5; aSyn 5UTR inh: 2.3; KLF5 inh: -18.0; IEC-6 cytotox: -1.6; BaF3 parental: 10.1; APP 5UTR inh: 2.6

Results for Cc1ccc2c(c1)N(CC(=O)NCCCN1CCN(C)CC1)C(=O)CO2 ?
aSyn 5UTR inh: 21.0; KLF5 inh: -14.9; IEC-6 cytotox: 1.5

How did COC(=O)c1ccc2nc(NC(=O)CSCC(=O)OCC(=O)c3ccccc3)sc2c1 do in these assays?
Ba/F3 V617F tox: -0.2; aSyn 5UTR inh: -72.6; KLF5 inh: -16.6; IEC-6 cytotox: -1.7; BaF3 parental: 0.6; APP 5UTR inh: -69.5

How did COc1cnc(-c2cccc(C(F)(F)F)c2)[nH]c1=O do in these assays?
Ba/F3 V617F tox: -2.4; aSyn 5UTR inh: 8.8; KLF5 inh: -8.6; IEC-6 cytotox: -5.6; BaF3 parental: 4.7; APP 5UTR inh: -4.7

Results for CC1CC(=O)NN=C1c1ccc(N(C)C)c([N+](=O)[O-])c1 (configuration not stated) ?
Ba/F3 V617F tox: 0.2; aSyn 5UTR inh: 47.5; KLF5 inh: -25.2; IEC-6 cytotox: -3.5; BaF3 parental: 3.4; APP 5UTR inh: 8.1

Screening data deposited in PubChem by several laboratories.
